# The full list was thinned out, with hits kept by preference.
# Luciferase inh: inhibitors of firefly luciferase; P08659; 2.2% of 72,000 active; Potency, µM (titrated, usually from 57.1 µM), hits mostly inhibitors; AID 411; purified firefly luciferase, luminescence, 8 min; note: nearly all actives have a fitted effect of over 40% in size
# Target sequence (P08659 whole entry, looked up): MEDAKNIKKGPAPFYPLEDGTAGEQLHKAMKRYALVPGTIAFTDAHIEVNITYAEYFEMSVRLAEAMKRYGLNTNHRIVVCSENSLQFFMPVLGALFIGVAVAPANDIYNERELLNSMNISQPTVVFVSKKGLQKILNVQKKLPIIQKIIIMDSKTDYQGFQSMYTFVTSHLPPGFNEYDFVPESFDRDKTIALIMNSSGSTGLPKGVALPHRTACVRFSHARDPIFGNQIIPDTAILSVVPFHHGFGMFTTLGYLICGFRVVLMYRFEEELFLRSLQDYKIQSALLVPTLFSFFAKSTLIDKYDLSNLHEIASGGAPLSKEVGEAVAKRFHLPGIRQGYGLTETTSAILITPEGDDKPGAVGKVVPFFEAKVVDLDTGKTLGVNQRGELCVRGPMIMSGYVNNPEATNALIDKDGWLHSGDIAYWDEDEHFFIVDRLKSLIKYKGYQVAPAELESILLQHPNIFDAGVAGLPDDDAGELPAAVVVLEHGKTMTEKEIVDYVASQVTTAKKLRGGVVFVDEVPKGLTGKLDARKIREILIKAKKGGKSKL
#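 qHTS concentration-response profiling: light output of P. pyralis luciferase with luciferin and 10 uM ATP, imidazole buffer pH 7.2. Read by luminescence after 8-min room-temperature incubation.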
# p53ts 39C kill: p53ts cell cytotoxicity, nonpermissive temperature; H1299-p53A138V viability at 39C, ATP luminescence, 24 h; Potency, µM (doses to about 46.1 µM), usual class: cytotoxic; 1.5% of 130,000 active; AID 902; note: nearly all actives have a fitted effect of over 55% in size
# Peg3 imprint: inducers of genomic imprint erasure in mouse ES cells; AID 1948; 0.02% of 110,000 active; Potency, µM (highest dose often 60.7 µM), usual class: activators; mouse ES Peg3-LacZ reporter, beta-gal luminescence, 40 h
#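 Readout: BetaGlo luminescence (5 min, room temp) for LacZ from the normally silent maternal Peg3 allele in female Peg3LacZ-Neo ES cells. Cells 300/well, 40 h, 37C, 5% CO2. Data normalized per plate to negative controls.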
# IMPase inh: cell-permeable inhibitors of inositol monophosphatase (IMPase). CHO-M1 cells, IP1 accumulation, HTRF TR-FRET ratio. inhibition (IP1 accumulation), % at 46.1 µM. 120,000 tested, under 10 active; active = well fitted curve in the direction sought with a large enough effect in the signal ratio, not every such curve was filed as active; inconclusive = small, poorly fitted or top-dose-only effect, or a change in a side signal; inactive = no such curve, though single readings can be large or run the other way; the % refers to the signal ratio;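 note: cells stimulated with carbachol in lithium chloride buffer; higher means more IMPase inhibition seen as more IP1 and lower FRET ratio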
#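 Cellular IMPase inhibition is scored as a rise in cytosolic IP1, detected by competitive TR-FRET between d2-labelled IP1 and a europium anti-IP1 antibody. M1-expressing CHO cells were stimulated with carbachol for 30 min at 37C, with lithium (50 mM LiCl) present in the buffer.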
# p53ts 32C kill: p53ts cell cytotoxicity, permissive temperature; AID 924; H1299-p53A138V at 32C, ATP luminescence viability, 24 h; 0.93% of 130,000 active; Potency, µM (titrated, usually from 46.1 µM), hits mostly cytotoxic; note: nearly all actives have a fitted effect of over 55% in size
#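 Viability by ATPlite luminescence after 24 h compound treatment (up to 46 uM) at the permissive 32C. Cells are H1299 carrying p53 A138V. Scale runs from DMSO basal to 100 uM tamoxifen as full kill; AC50 from Hill fits.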
# IkB sig inh: suppresses IkB signaling in ABC-DLBCL reporter cells | Potency, µM (top dose mostly 57.1 µM) | ABC-DLBCL IkBa-CBG/CBR dual luciferase ratio, 4 h; response scale: scaled: untreated 0%, proteasome inhibitor 100% | 0.04% of 110,000 active; active = well fitted curve in the direction sought with a large enough effect in the signal ratio, not every such curve was filed as active; inconclusive = small, poorly fitted or top-dose-only effect, or a change in a side signal; the % refers to the signal ratio;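 note: the direction sought is a rising ratio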
#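 In this assay, an IκBα–CBG68 fusion accumulates when IKK-driven degradation is blocked; native CBR normalizes for cell number. OCI-Ly3 cells were treated 4 h with compound and doxycycline, then green and red light read after Chroma-Glo addition.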
# Numbers stand for hits; – = inactive; ? = inconclusive; · = not tested or not shown; [ ] = remark or other dose. Unless noted, calls come from the whole dose curve; as a rule, active = well fitted curve in the direction sought with a large enough effect; inconclusive = small, poorly fitted or top-dose-only effect, or another doubt; inactive = no such curve, though single readings can be large; an effect the other way counts as inactive or inconclusive.
SMILES,Luciferase inh,p53ts 39C kill,Peg3 imprint,IMPase inh,p53ts 32C kill,IkB sig inh
CSc1ncnc2c1ncn2C1OC(CO)C(O)C1O (stereo unspecified),·,10µM,?,·,?,·
Cc1ccc(-n2c(C)cc(C(=O)CSc3n[nH]c(N)n3)c2C)cc1,·,·,·,–,·,·
COC(=O)c1cc2oc3ccccc3c2n1CC(=O)Nc1ccc(Cl)cc1F,·,10µM,–[10.9 µM],·,–,–
COc1cc(/C=C(\C#N)c2nc3ccccc3[nH]2)ccc1OCc1ccc(F)cc1,·,–,–[10.9 µM],·,?,–
COC(=O)N1CCC2(CC1)CN(C(=O)Nc1cccc(F)c1)C2,–[11.4 µM],–,·,·,–,–[11.4 µM]
Cc1cc(C)c2c(n1)SCCN2C(=O)Nc1ccc(C(=O)Nc2cc(Cl)ccc2C)cc1,·,–,–[10.9 µM],·,–,?
CCCCS(=O)(=O)/C=C\C=C/S(=O)(=O)CCCC,–,?,–,–,20µM,?
COC(=O)c1ccc2nc(Nc3nc4ccc(F)cc4s3)sc2c1,·,–,·,–,–,·
Cc1sc2ncnc(Sc3nnnn3-c3ccc(Cl)cc3)c2c1C,–,5.01µM,–,–,10µM,?
Cc1ccc(CNC(=O)Nc2cccs2)cc1,·,?,·,–,?,·
COC(=O)c1cc(C)nc2c1c(=O)nc(SCc1ccccc1C)n2C1CC1,·,–,–[10.9 µM],·,–,?
COc1ncc2nc(C)c(=O)n(CCC#N)c2n1,–[11.4 µM],–,·,·,–,–[11.4 µM]
O=C(CSc1c2c(nc3ccc(Cl)cc13)CCCC2)N1CCCCC1,·,?,–[10.9 µM],·,?,?
COC(=O)c1cc(-c2ccc3c(c2)OCO3)nc2ccccc12,–,?,–,–,–,?
CCOC(=O)c1scc(-c2ccc(C)cc2)c1S(=O)(=O)N1CCN(c2ccccc2F)CC1,·,–,–[10.9 µM],·,–,–
CCc1ccccc1NC(=O)c1cc(-c2ccc(Cl)s2)nc2ccccc12,·,10µM,–[10.9 µM],·,?,?
Cn1nc(C(=O)Nc2ccccc2C#N)c2c1-c1ccccc1SC2,·,–,–[10.9 µM],·,–,?
CC(=O)OC[C@@H]1O[C@H](C/C=N\OCC[C@H]2C=C[C@H](OC(C)=O)[C@@H](COC(C)=O)O2)C=C[C@@H]1OC(C)=O,–[11.4 µM],–[9.22 µM],·,·,–[9.22 µM],·
CCN1CCN(CC(=O)Nc2nc3ccc(OC)cc3s2)CC1,·,·,·,–,·,·
CCOc1ccc(NC(=O)c2ccncc2)cc1,–,–,–,–,–,–
O=C(Cc1cccs1)Nc1nc2c(s1)CCCC2,–,?,–,–,?,?
Nc1c2ccccc2nc2c(O)cccc12,–,–,–,–,–,–
COC(=O)CCn1nnc(-c2ccc(C(C)C)cc2)n1,13µM,?,–,–,?,?
Fc1cccc2sc(Nc3nnc(-c4ccco4)o3)nc12,25.1µM,?,–,–,?,?
CSc1ccc(CNc2ccccc2)cc1,·,·,·,–,·,·
SMILES,Luciferase inh,p53ts 39C kill,Peg3 imprint,IMPase inh,p53ts 32C kill,IkB sig inh
Cc1ccc(-n2c(C)cc(C(=O)COC(=O)c3c(C)noc3C)c2C)cc1,25.1µM,?,–,–,?,?
O=C(Nc1nc2ccc(F)cc2s1)c1nc(S(=O)(=O)Cc2ccccc2F)ncc1Cl,·,5µM,–[10.9 µM],·,10µM,–
CN(C)S(=O)(=O)c1ccc(NC(=O)c2ccccn2)cc1,?,10µM,–,–,12.6µM,–
CC1CCCN(C(=O)CSc2c3c(nc4cc(Cl)ccc24)CCCC3)C1 (stereo unspecified),·,?,–[10.9 µM],·,25µM,–
CC(=O)c1c(C)[nH]c(C(=O)Nc2ccc3c(c2)OCCO3)c1C,13µM,?,–,–,?,–
CCCC(=O)Nc1nc2ccc(OC)cc2s1,12.6µM,–,–,–,–,?
Cc1cc(=O)n2[nH]c(-c3ccc(F)cc3)nc2n1,13µM,10µM,–,–,13µM,?
O=C(Oc1ccc(-c2cn3c(n2)SCC3)cc1)c1ccccc1,13µM,–,–,–,–,–
O=S(=O)(Nc1cccc(-c2ccc(N3CCCCC3)nn2)c1)c1ccc(F)cc1F,·,?,–[10.9 µM],·,13µM,–
CC(=O)OC[C@@H]1O[C@@H](O/N=C2/C[C@@H](O)[C@@H](O)[C@@H]3[C@@H]4C(=O)N([C@@H](C)c5ccccc5)C(=O)[C@H]4CC[C@@H]23)[C@H](OC(C)=O)[C@H](OC(C)=O)[C@@H]1OC(C)=O,–[11.4 µM],–[9.22 µM],·,·,–[9.22 µM],·
Oc1cccc(C(Nc2ccccn2)c2ccc3cccnc3c2O)c1Cl (stereo unspecified),·,7.9µM,–[10.9 µM],–,–,?
CCOc1ccc(NC(=O)c2nn(C)cc2Br)cc1,10µM,·,·,–,·,·
Nc1ncnc2c1ncn2C1OC(CO)C(O)C1O (stereo unspecified),·,–,–,·,–,·
COc1cc(/C=C(\C#N)c2nc3ccccc3[nH]2)ccc1OCc1cccc(C(F)(F)F)c1,·,3.2µM,–[10.9 µM],·,13µM,–
Cc1ccc(OCC(=O)Nc2cccc(O)c2)cc1C,16µM,–,–,–,–,?
CCCCN(CCCNC(=O)c1cc(Nc2ccc(OC)cc2)nc2ccccc12)Cc1ccccc1,·,–,–[10.9 µM],·,–,–
Cc1cc(C)cc(NC(=O)c2ccc(CSc3nnnn3C)cc2)c1,·,·,·,–,·,·
CCc1nnc2n1N(C(C)=O)C(c1ccc(C(C)(C)C)cc1)=C(C(C)=O)S2,·,13µM,–[10.9 µM],·,–,?
CCOc1ccc2nc(N3CCCC(C(=O)NCCCOC)C3)sc2c1 (stereo unspecified),·,10µM,–[10.9 µM],·,?,–
O=C(c1cc(C(F)(F)F)cc(C(F)(F)F)c1)N1CCC2(CCN(Cc3ccncc3)CC2)CC1,–[11.4 µM],–,·,·,–,–[11.4 µM]
O=C(NC1=NCCS1)C1COc2ccccc2O1 (stereo unspecified),2µM,13µM,–,?,13µM,?
Nc1nc(Nc2ccc(Cl)cc2)nc2ccccc12,·,·,·,–,·,·
CCCN1Cc2cccc(C(=O)Nc3ccc(CN4CCCC4)cc3)c2C1=O,20µM,–,–,·,–,–
COc1ccc(N2CCN(C(=O)CSc3ncccc3-c3nc4ccccc4[nH]3)CC2)cc1,13µM,–,–,–,–,?
CCOc1ccccc1C1C(C(=O)N2CCCCC2)=C(C)Nc2nc3ccccc3n21 (stereo unspecified),·,–,–[10.9 µM],·,–,?
CCCc1ccc(-c2ccc(C(=O)Oc3ccc(OCC)cc3)cc2)nc1,·,–,–[10.9 µM],–,–,?

# Screening data deposited in PubChem by National Center for Advancing Translational Sciences (NCATS).
